Laboratory results from the supplement of paper PMC6555819.

system: RARa:RXR (NR concentration 270 nM, RXRa partner concentration 90 nM); assay: PBM binding z-score (relative to random genomic background probes); higher = stronger binding; sequences stand for … in GC…GCGATTGACAGCGTAGAATGAAGG
In short: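 Binding buffer was PBS pH 7.4 with 2% milk, 0.02% Triton X-100, 1 mM DTT, 0.2 mg/mL BSA and 0.4 mg/ml salmon testes DNA. In it, ligand-free nuclear receptor dimers were incubated 1 h on custom Agilent 4×180K protein-binding microarrays carrying double-stranded probes. Antibodies against each partner (one per run) detected binding, and z-scores were calculated against random background probes after regression normalization of scanned fluorescence.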

Row | Sequence | PBM binding z-score
1 | TCATATAGGTAACCAGGTGAAAGTCCGTAAGTTA | 1.06
2 | TGAATGAGGCTATAAGATCAGGGAACGTTGCAAA | -0.215
3 | CCGACTGGGCCAAGGTTACCATAACGCACAGCCA | 0.508
4 | AGAATGAGGTTATTAAGGTCAGGGAATTGCGGTC | 4.38
5 | CCTTACGAGTCACGAGGTTATAGCACGACGAGCG | 1.79
6 | GCTATTAGTTGAAAGGGCCACCGAATGATTCTCG | -0.0438
7 | GCTATTAGTTGAAAGGGCAACCGCATGATTCTCG | 1.39
8 | CCTGCTTGGTCATGGTCAGCTAATCTACAGTATG | -0.106
9 | CAAACTAGGTCACAGAGTTCAAAGTCCGTGCGTA | 5.88
10 | CGTCAAAGTTCACGGTAACGTAACAGAAAGCAGC | 4.67
11 | ATCTCTAGGTAAAGATAATTCAGTGAATGCAAAT | 0.441
12 | GGAACAAGGGCATTCGAGTTGATAGCATGGCGAT | 0.884
13 | CCTACTGGGGCATAAGGTTACCATAAGCCAGCCC | 1.42
14 | GATACAGGGTCAAGGCCAGAGCACGCGTATTGAT | 4.64
15 | CCTAGTTGGTCAAGGTCACTCACGCTATAGGTAC | 3.58
16 | TAGCCTGGGTCATTGGGCCAGTATAGTACGCATC | 2.07
17 | ATCTCTAGTTAAAAGTTCAGTGAATCCCGAGGAT | 1.03
18 | TCTGCTAGGTCAGTGGGTCAGCTAACGAGCTGCC | 2.11
19 | CCTTACGGGTCACGAGGTTTTAGCACGACGAGCG | 4.95
20 | GCTTACGGGTCAAAGGCTATAGCATGAATAGAAT | 4.4

Row | Sequence | PBM binding z-score
21 | AGAATGAGGTTATTAAGTTCAGGGAATTGCGGTC | 2.88
22 | ACAGACAGGTGATGAAGGTAACTCCGGCTATCAT | 0.357
23 | ATCTCTAGGTAACAAGTTCAGTGAAAGAGAGGAC | 0.933
24 | CGTCCAAGGTCAAACGTCAGTGAAGAGATGACGG | 5.04
25 | AGTCACAGTTCAGGACGAGGTAACGTAAAGCACG | 1.52
26 | ACAGACAGGTGAGTGAAGGTAGCTCAGCTGGACG | -0.193
27 | TTACCAAGGTGAAAGGTCGTTGGTGCACGCCTTG | 6.09
28 | GCTGCTAGGTCAACTCATGGTCAGCTAAAGCTCG | 2.76
29 | CGCACTAGGTCAAGGACAGTGAATCTCCGCACGC | 1.92
30 | CCAACTAGGTCATCCAGGACAGTGAATACATTGA | 2.35
31 | GCATATAGGTAGTACAAGGTGAAAGTCCGATTGT | 0.66
32 | GTGCCAAGGTGAATAGGTCGTTGATGAGTAGGCG | 1.38
33 | CGTCCAAGGTCAATGCTATGTCAGTGAAAGCATT | 3.88
34 | CGTCCAAGGTCTATGCTAGGTCAGTGAAAGCATT | 1.03
35 | CGAACGAGGGCATGAGTTGATAGAAAATGCCGAT | 0.664
36 | CGTCCAAGGTGAAAGGTCAGTGAAGAGATGACGG | 6.87
37 | CAAACTATGTCACAGAGGTCAAAGTCCGTGCGTA | 5.97
38 | TCTTGAAGATCAAAGGTTAAGAAAGCCGAAGCCT | 3.49
39 | TTACCAAGGTGATAGGTCGTTGATGCACGCCTTG | 1.36
40 | TCTGCTTGGTCAGTTGGTCAGCTAACGAGCTGCC | -0.645
